Each structure is given as a SMILES string. Compounds without any hit were thinned out: in the full panel of roughly 83,000, 20% have a hit.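 How to read the values: 0–100, growth inhibition (40 = 60% inhibited); 0, no net growth; -100 to 0, cell death (-40 = 40% of starting cells died; -100 = all dead).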 Activity calls are given as the source filed them. Rule for the calls: active = growth percent below 10; inactive = the rest.

In the first assay the test system is UACC-62 melanoma. Kind of assay: NCI-60 one-dose screen, 48 h (100 = growth as untreated, 0 = no growth, -100 = all killed). Particulars: 10 µM unless noted.
Regarding `c1cnc2ccc3ncccc3c2c1`, the growth was 99.2% (inactive).

As to `CCCCCCCCCCSc1ncnc2nc[nH]c12`, the growth was 69.9% (inactive).

With `Clc1ccc2c(Nc3ccc4oc(NCCN5CCCC5)nc4c3)ccnc2c1`, the growth was 94.2% (inactive). Turning to `CCCCCCCCCCCCNc1ncnc2[nH]ncc12`, the growth is 57.1% (inactive). Turning to `CCCCCCCC/C=C/CCCCCCCC1=NC(C)(C)CN1CCO`, the growth is -64.4% (active).

Turning to `O=C(CN1CCCCC1)Sc1nnc2sc3ccccc3n12`, the growth was 107% (inactive).

In the case of `c1cncc(CNc2ccccc2-c2nnc(Nc3ccc4c(c3)OCO4)o2)c1`, the growth was 3.81% (active). The same measure, in the same setting: with `CC(=O)NC1(C(=O)O)CCCC1` the figure was 110% (inactive).

As for `c1ccc(N2CCN(c3nncc4ccccc34)CC2)nc1`, the growth was 99.6% (inactive).

With `O=c1[nH]c(Cl)nc2c1cnn2-c1ccccc1`, the growth is 67.6% (inactive). Turning to `ClC1=C(Cl)C(Cl)=C(Cl)C1=C/C=C/c1ccccc1`, the growth was -83.6% (active).

With `CN(CC(=O)N(Cc1ccc(C2CCCCC2)cc1)c1ccc(C(=O)O)cc1)S(=O)(=O)c1c(F)c(F)c(F)c(F)c1F`, the growth was -7.33% (active). With `COc1ccc(C2CC(c3cccc(Nc4ccnc5cc(Cl)ccc45)c3)=NN2C=O)cc1` (stereo unspecified), the growth was 36% (inactive).

With `CCCCCCCCCCCCCCCCCC1=NC(C)(C)CN1CCO`, the growth was -77.1% (active). Turning to `COc1ccc(CCN2CCCN3C2=Nc2ccccc2S3(=O)=O)cc1`, the growth was 23.5% (inactive). On the same count and under the same terms, next, `CCOC(=O)c1cc(-c2cccnc2)nc2c(Cl)cc(Cl)cc12`: 95.6% (inactive); `O=C1C(=O)c2ccc(Br)cc2-c2cc(Br)ccc21`: 92.4% (inactive); `CCOC(=O)c1c(C)c(C(=O)OCC)n(C)c1C`: 83.8% (inactive). The same measure, in the same setting: next, `COc1ncc(-c2ccc3nccc(C#CCN4CCN(S(C)(=O)=O)CC4)c3c2)cc1NS(=O)(=O)c1ccc(F)cc1F`: -54.9% (active); `COc1ccc2c3c(c(OCCCN(C)C)nc2c1)-c1ccc(Cl)cc1C3=O`: -49% (active).

Regarding `CC1=CC(=O)C(C(C)=Nc2ccccc2Cl)C(=O)O1` (stereo unspecified), the growth was 98% (inactive). On the same count and under the same terms, next, `C=C(C[C@](O)(C(=O)/C=C/c1ccc(Cl)cc1)C(=O)OC)c1ccccc1`: 53.8% (inactive); `Nc1ccc(C2=Nc3cccc4cccc(c34)S2)cc1`: 79.8% (inactive); `COc1cc(C2CC(c3ccc(C)cc3)=NN2C(C)=O)ccc1Oc1ccnc2cc(Cl)ccc12` (stereo unspecified): 72.5% (inactive). For `CSc1ncc2ncn(C3OC(CO)C(O)C3O)c2n1` (stereo unspecified), the growth was 103% (inactive). Same read-out and setting: next, `COc1ccc2nc3cc(Cl)ccc3c(Nc3cc(C(C)C)c(O)cc3C)c2c1`: 65.8% (inactive); `O=C(Nc1ccc(Cl)cc1Cl)Nc1ccc(-c2cccnc2)cc1N1CCC(CO)CC1`: 26% (inactive); `COc1ccc2c(c1)C(=O)c1c-2c(OCCCN(C)C)nc2cc(Br)ccc12`: 86.4% (inactive). On the same count and under the same terms, with `CC(O)c1nc2c(c(=O)n(C)c(=O)n2C)n1C` (stereo unspecified) the figure was 102% (inactive); with `COc1cc(Oc2cc(-c3cccnc3)ccc2NC(=O)Nc2ccc(F)cc2F)cc(OC)c1OC`, 88.9% (inactive); with `O=C(/C=C/c1ccccc1Cl)c1ccc(O)cc1`, 73.4% (inactive). Regarding `CN1CCN(Cc2ccc(NC(=O)c3[nH]ncc3Nc3ccnc4ccnn34)cc2)CC1`, the growth is 67.7% (inactive). Turning to `Cc1cc(C(C)(C)c2cc(C)c(O)c(CN(C)C)c2)cc(CN(C)C)c1O`, the growth is 75.5% (inactive). As for `N#Cc1c(N)[nH]c(S)c1C#N`, the growth was 94.9% (inactive).

Another assay relates to LOX IMVI melanoma. The description is as above. Particulars: 10 µM unless noted.
For the compound `c1cnc2ccc3ncccc3c2c1`, the growth is 97.9% (inactive). With `CCCCCCCCCCSc1ncnc2nc[nH]c12`, the growth is 56.3% (inactive). With `Clc1ccc2c(Nc3ccc4oc(NCCN5CCCC5)nc4c3)ccnc2c1`, the growth was 29.5% (inactive). Take `CCN(CC)CCCNCCCNc1cc(OC)cc2cccnc12`: the growth was 80.3% (inactive). On the same count and under the same terms, next, `CCCCCCCCCCCCNc1ncnc2[nH]ncc12`: 44.6% (inactive). As to `CCCCCCCC/C=C/CCCCCCCC1=NC(C)(C)CN1CCO`, the growth is -74.6% (active).

Turning to `O=C(CN1CCCCC1)Sc1nnc2sc3ccccc3n12`, the growth was 103% (inactive). The same measure, in the same setting: next, `c1cncc(CNc2ccccc2-c2nnc(Nc3ccc4c(c3)OCO4)o2)c1`: 8.28% (active); `CC(=O)NC1(C(=O)O)CCCC1`: 106% (inactive).

With `CCCCCCCCCCCCCCCCN=C(CC(=O)O)C(=O)O`, the growth was 90.5% (inactive). On to `c1ccc(N2CCN(c3nncc4ccccc34)CC2)nc1`, for which the growth is 97.5% (inactive). Same read-out and setting: next, `O=c1[nH]c(Cl)nc2c1cnn2-c1ccccc1`: 71.7% (inactive); `ClC1=C(Cl)C(Cl)=C(Cl)C1=C/C=C/c1ccccc1`: -91.6% (active); `CN(CC(=O)N(Cc1ccc(C2CCCCC2)cc1)c1ccc(C(=O)O)cc1)S(=O)(=O)c1c(F)c(F)c(F)c(F)c1F`: -64.1% (active). Still for that read-out and setting: with `COc1ccc(C2CC(c3cccc(Nc4ccnc5cc(Cl)ccc45)c3)=NN2C=O)cc1` (stereo unspecified) the figure was 31.7% (inactive); with `CCCCCCCCCCCCCCCCCC1=NC(C)(C)CN1CCO`, -67% (active); with `COc1ccc(CCN2CCCN3C2=Nc2ccccc2S3(=O)=O)cc1`, 27.7% (inactive). The same measure, in the same setting: next, `CCOC(=O)c1cc(-c2cccnc2)nc2c(Cl)cc(Cl)cc12`: 98.2% (inactive). As for `CCC(C)(C)C(=O)O[C@H]1C[C@@H](C)C=C2C=C[C@H](C)[C@H](CC[C@@H]3C[C@@H](O)CC(=O)O3)[C@H]21`, the growth is -16.2% (active). In the case of `O=C1C(=O)c2ccc(Br)cc2-c2cc(Br)ccc21`, the growth was -24.6% (active). On to `CCOC(=O)c1c(C)c(C(=O)OCC)n(C)c1C`, for which the growth is 103% (inactive).

As to `COc1ncc(-c2ccc3nccc(C#CCN4CCN(S(C)(=O)=O)CC4)c3c2)cc1NS(=O)(=O)c1ccc(F)cc1F`, the growth was -11.4% (active).

As for `COc1ccc2c3c(c(OCCCN(C)C)nc2c1)-c1ccc(Cl)cc1C3=O`, the growth was -93.3% (active). For `CC1=CC(=O)C(C(C)=Nc2ccccc2Cl)C(=O)O1` (stereo unspecified), the growth is 83.6% (inactive).

For the compound `C=C(C[C@](O)(C(=O)/C=C/c1ccc(Cl)cc1)C(=O)OC)c1ccccc1`, the growth was -72.4% (active). For `Nc1ccc(C2=Nc3cccc4cccc(c34)S2)cc1`, the growth was 91.8% (inactive). Same read-out and setting: next, `COc1cc(C2CC(c3ccc(C)cc3)=NN2C(C)=O)ccc1Oc1ccnc2cc(Cl)ccc12` (stereo unspecified): 65.6% (inactive); `CSc1ncc2ncn(C3OC(CO)C(O)C3O)c2n1` (stereo unspecified): 108% (inactive). As for `COc1ccc2nc3cc(Cl)ccc3c(Nc3cc(C(C)C)c(O)cc3C)c2c1`, the growth was 26.8% (inactive). Regarding `O=C(Nc1ccc(Cl)cc1Cl)Nc1ccc(-c2cccnc2)cc1N1CCC(CO)CC1`, the growth is 37.7% (inactive). Still for that read-out and setting: with `COc1ccc2c(c1)C(=O)c1c-2c(OCCCN(C)C)nc2cc(Br)ccc12` the figure was 20.7% (inactive); with `CC(O)c1nc2c(c(=O)n(C)c(=O)n2C)n1C` (stereo unspecified), 104% (inactive); with `COc1cc(Oc2cc(-c3cccnc3)ccc2NC(=O)Nc2ccc(F)cc2F)cc(OC)c1OC`, 107% (inactive).

In the case of `O=C(/C=C/c1ccccc1Cl)c1ccc(O)cc1`, the growth was 36.2% (inactive). Same read-out and setting: next, `CN1CCN(Cc2ccc(NC(=O)c3[nH]ncc3Nc3ccnc4ccnn34)cc2)CC1`: 24.1% (inactive). As for `Cc1cc(C(C)(C)c2cc(C)c(O)c(CN(C)C)c2)cc(CN(C)C)c1O`, the growth is 81.8% (inactive). For `N#Cc1c(N)[nH]c(S)c1C#N`, the growth was 102% (inactive).

(Values after PubChem BioAssay (NCI).)
